APP transl inh: APP translation inhibition | SH-SY5Y APP 5'UTR-luciferase reporter, luminescence | inhibition, % at 2 µM | hit rate 0.82% among 190,000 | AID 1285;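 active = inhibition above a set limit, derived from the sample mean plus 3 SD, cut at about 45% in these data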
IEC-6 tox: counter-screen for KLF5 inhibitors: cytotoxicity in IEC-6 cells | AID 1825 | hit rate 0.78% among 290,000 | IEC-6 cytotoxicity, luminescence viability | inhibition, % at 5 µM; in the data active = inhibition above about 22%;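 also: 0% = plate median of test compound wells and 100% = cytotoxic reference compound wells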
KLF5 inhibitor: suppresses KLF5 promoter-driven expression; DLD-1 KLF5 promoter-luciferase reporter, luminescence; inhibition, % at 5 µM; hit rate 0.23% among 290,000; AID 1700;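 active = inhibition above a per-plate limit of that plate's mean compound inhibition plus 3 SD, cut at about 60% in these data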;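 also: 0% = DMSO wells and 100% = LY294002 at 200 µM; higher means less KLF5 promoter-driven luciferase light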
Ba/F3 V617F tox: reduce viability of Ba/F3 cells dependent on JAK2V617F; Ba/F3 EpoR-JAK2V617F viability, ATP luminescence; inhibition, % at 5.6 µM; hit rate 1.1% among 220,000; AID 1446;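 active = inhibition above the campaign mean plus 3 SD over all tested compounds, cut at about 24% in these data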;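 also: cytokine-independent growth of Ba/F3 cells driven by EpoR plus mutant JAK2; 0% = DMSO-treated cells and 100% = JAK inhibitor I control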
aSyn 5UTR inh: 5' untranslated region of α-synuclein, MLPCN primary screen | alpha-synuclein 5'UTR reporter, inhibitor activity | inhibition, % (tested at 7.5 µM) | hit rate 0.82% among 300,000 | AID 1813; in the data active = inhibition above about 60%;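 also: H4 neuroglioblastoma cells stably carrying SNCA 5'UTR luciferase fusion; 0% = DMSO wells and 100% = positive control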
BaF3 tox: reduces parental Ba/F3 cell viability, JAK2V617F counter-screen | CellTiter-Glo ATP luminescence | inhibition, % at 5.6 µM | hit rate 1.1% among 220,000 | AID 1486;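 active = inhibition above a per-campaign cutoff, the mean inhibition of all tested compounds plus 3 SD, cut at about 27% in these data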;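 also: 0% = DMSO wells and 100% = JAK Inhibitor I control wells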
Numbers without * were called inactive; / = no result given. Rows were chosen to be rich in hits. Some 2.2% of all compounds tested hit in one or more screens of this group.

SMILES	APP transl inh	IEC-6 tox	KLF5 inhibitor	Ba/F3 V617F tox	aSyn 5UTR inh	BaF3 tox
CCc1ccc(-c2nc(CSCC(=O)N3CCN(c4ccccn4)CC3)c(C)o2)cc1	14	-3	7	2	82*	4
Cc1sc2ncnc(N3CCC(C(=O)Nc4nnc(SCc5ccccc5F)s4)CC3)c2c1C	/	/	/	/	3	/
O=C1CCCC/C1=C/Nc1cccc(C(F)(F)F)c1	4	-2	-6	-1	-32	5
CNC(=O)COC(=O)c1ccccc1C(=O)c1ccc(Cl)c([N+](=O)[O-])c1	54*	-2	-4	4	-19	4
COc1cccc2sc(N(CCCN(C)C)C(=O)c3ccc(S(=O)(=O)N4CCc5ccccc5C4)cc3)nc12	/	-5	-22	/	94*	/
Cc1sc(N/N=C/c2cc([N+](=O)[O-])ccc2O)nc1-c1ccccc1	50*	8	-19	4	-30	2
Cc1ccc(S(=O)(=O)N2CCCN(C(=O)OC(C)(C)C)CC2)cc1	/	0	-28	-2	-16	-5
COc1cccc(-n2c(SCc3ccccn3)nc3c(c2=O)SCC3)c1	2	-2	-22	3	13	1
CCN(c1ccc(OC)cc1)S(=O)(=O)c1nnc(NC(=O)COc2ccccc2)s1	/	5	5	/	15	/
CC1=C(C(=O)Nc2ccc(C(=O)NCCCN3CCCCC3)cc2)SCCO1	/	-2	-7	/	16	/
CCn1nnnc1SCC(=O)c1cccc(OC)c1	-5	-2	-22	0	31	45*
CCOc1ccc(-n2ccnc(SCC(=O)Nc3ccc(CC)cc3)c2=O)cc1	/	/	/	/	-12	/
O=C(Nc1cc2c3c(c1)CC(=O)N3CCC2)C1CC1	/	/	/	/	9	/
C/C(=N\NC(=S)NCc1ccccc1)c1ccco1	-11	-3	-15	-1	-32	67*
COc1ccc(/C=N/Nc2cc(C)nc3ccc(OC)cc23)c(OC)c1	/	-1	-25	/	117*	/
N#Cc1c(N2CCCC2)ccc(Br)c1Cl	/	-11	1	0	-12	39*
CCCNC(=O)c1ccc(-c2nc3ccccc3s2)s1	-155	2	-19	1	79*	2
COC(=O)C1=C(C(=O)OC)[C@@H]2N(C)c3ccc(OC)cc3[C@@]23C[C@@H](C(=O)OC)N(C(=O)c2ccco2)C3=N1	/	/	/	/	-15	/
CC(C)(C)C1=CC(=O)C(=O)C(C(C)(C)C)=C1	47*	5	-5	-1	-21	2
CCN(CC)CCCNc1ccc(-c2nnc(-c3ccc(OCC(C)C)cc3)o2)cn1	/	6	-23	/	121*	/
O=C(O)c1ccc2cc(-c3ccccc3)[nH]c2c1	/	/	/	/	66*	/
CCOc1ccc(OCc2cccc(C(=O)N3CCOCC3)c2)cc1	48*	-5	35	2	102*	5
CC(C)C(O)C1CCN(Cc2nc(-c3cccs3)no2)CC1 (configuration not stated)	-31	1	-56	0	-108	4
Cc1cccc2cc(-c3ccccc3)c(-c3ccccc3)c[n+]12	0	4	10	90*	13	72*
COc1ccc(C(C)=O)cc1COC(=O)CNC(=O)c1cc(C)cc(C)c1	3	4	-12	70*	-14	38*
SMILES	APP transl inh	IEC-6 tox	KLF5 inhibitor	Ba/F3 V617F tox	aSyn 5UTR inh	BaF3 tox
C#CC[N+]1(CC#Cc2cccc(C)c2)CCCCC1	7	1	13	76*	-21	67*
C=CC[C@]12C[C@@H](OC)C(=O)C=C1O[C@@H](c1ccc(OC)c(OC)c1)[C@H]2C	/	/	/	/	2	/
COc1ccccc1CNC(=O)CNCCc1ccc(OC)c(OC)c1	/	1	16	/	18	/
CCNc1nc2cccnc2s1	/	0	-19	1	-18	2
O=c1c2ccccc2nc(-c2ccc(Cl)cc2)n1C1CCS(=O)(=O)C1 (configuration not stated)	-6	3	-18	-4	15	1
COc1nc(-c2ccccc2)cc(-c2ccc3c(c2)OCO3)c1C#N	/	5	-23	3	64*	-1
Cc1ccc(NC(=O)Nc2ccnc(-c3cccnc3)n2)cc1	83*	-3	-33	3	110*	2
Cc1ccc(C(=O)/C=C\C(=O)c2ccc(C)cc2)cc1	88*	-3	-8	-2	-63	3
CCCc1n(CC(O)COC2CCCCC2)c2ccccc2[n+]1C (configuration not stated)	-11	-3	-13	26*	11	55*
CCc1ccc(Nc2n[n+](-c3ccccc3)c(-c3ccc(OC)c(Br)c3)s2)cc1	/	4	-48	/	-23	/
COc1cccc(/C=N/NC(=O)CSc2nnc(C)n2-c2ccccc2)c1O	-9	3	24	0	38	-3
O=C(Nc1cccc(C(=O)Nc2ccc(Cl)cn2)c1)c1ccccc1	/	8	-30	/	-32	/
COC(=O)CS(=O)(=O)c1cc(Br)cc2c1N(C(C)=O)CC2	2	2	1	2	-17	93*
N#Cc1nc(-c2ccc(F)cc2)oc1N1CCC(C(N)=O)CC1	/	-8	-33	/	-4	/
Cc1c(C)c(C)c(S(=O)(=O)NCCc2ccncc2)c(C)c1C	/	1	-13	/	-6	/
O=C(Nc1nc2ccccc2[nH]1)C1CCCO1 (configuration not stated)	-30	-1	-19	1	-79	8
COc1ccc2nc(Nc3nc(CSc4nc5ccccc5[nH]4)cc(=O)[nH]3)nc(C)c2c1	8	3	7	2	103*	9
O=C(Nc1ccc2oc(=O)ccc2c1)c1ccc(-c2cccc([N+](=O)[O-])c2)o1	/	6	22	10	92*	-1
CC(C)N(C(=O)Cn1c(=O)oc2ccccc21)c1ccccc1	/	2	4	/	14	/
Cc1ncc(CO)c(/C=N/Nc2ccc(C(F)(F)F)cn2)c1O	/	-3	52	/	88*	/
CCOc1ccc(N(C)S(=O)(=O)c2cc(-c3cc(C)no3)ccc2C(C)C)cc1	/	1	-16	/	-13	/
CC1c2cc3c(cc2CCN1CC(=O)Nc1ccccc1)OCCCO3 (configuration not stated)	/	6	10	/	-6	/
Cc1onc(-c2ccccc2)c1C(=O)NNC(=S)NC(=O)c1ccc2c(c1)OCO2	/	-9	-21	-1	-10	0
COc1ccc2c(ccn2S(=O)(=O)c2ccccc2)c1	/	10	-17	/	26	/
Cc1cc(N2CCN(Cc3cn(C)nc3-c3ccccc3F)CC2)cc(C)n1	81*	28*	28	15	91*	13
O=C(NCCC1CCCCN1S(=O)(=O)c1ccccc1)C(=O)Nc1ccc(F)cc1F (configuration not stated)	/	/	/	/	0	/
COc1ccc(-c2nsc3c(N4CCCC4)ncnc23)cc1	-156	2	-127	7	70*	3
CC(C)COc1ccc(-c2nnc(-c3ccco3)o2)cc1	-187	-8	-163	-3	86*	2

High-throughput results deposited in PubChem by several laboratories.
